Reference: PubChem BioAssay AID1053122 (Broad Institute, 2014)
Entries with a potency or affinity are not part of this list. The source made the active and inactive calls.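 Rule for the calls: active = CTGF level falls with dose and the fitted half-maximal dose is at most twice the top valid dose; inconclusive = flat fit with 30 to 70% drop, or a poor fit; inactive = the rest.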

Assay: YAP1 pathway inhibition via CTGF transcript levels, dose response, cell-based, DLD1 colon cancer, RT-qPCR, cherry-pick (AID 1053122)
Settings: DLD1 CTGF mRNA (YAP1 pathway), 24 h; series mostly up to 26 µM; CTGF expression fold change (lower = inhibition): at the top concentration

Row | Compound | CTGF expression fold change (lower = inhibition)
1 | COc1cccc(-c2ccc([C@H]3[C@H](CO)N4CCCCN(C(=O)Cc5ccncc5)C[C@@H]34)cc2)c1 | 0.94 unspecified (inactive)
2 | COc1cccc(-c2ccc([C@@H]3[C@@H](CO)N4CCCCN(C(=O)Cc5ccncc5)C[C@@H]34)cc2)c1 | 0.867 unspecified (inactive)
3 | O=C(Cc1ccncc1)N1CCCCN2[C@@H](CO)[C@@H](c3ccc(C#Cc4ccccc4F)cc3)[C@@H]2C1 | 0.834 unspecified [at 23.5 µM] (inactive)
4 | O=C(Cc1ccncc1)N1CCCCN2[C@H](CO)[C@@H](c3ccc(C#Cc4ccccc4F)cc3)[C@H]2C1 | 0.661 unspecified (inactive)
5 | COc1cccc(-c2ccc([C@@H]3[C@H](CO)N4CCCCN(C(=O)Cc5ccncc5)C[C@@H]34)cc2)c1 | 0.779 unspecified (inactive)
6 | COc1cccc(-c2ccc([C@@H]3[C@@H](CO)N4CCCCN(C(=O)Cc5ccncc5)C[C@H]34)cc2)c1 | 0.988 unspecified (inactive)
7 | O=C(Cc1ccncc1)N1CCCCN2[C@H](CO)[C@H](c3ccc(C#Cc4ccccc4F)cc3)[C@H]2C1 | 1.23 unspecified (inactive)
8 | O=C(Cc1ccncc1)N1CCCCN2[C@H](C1)[C@@H](c1ccc(C#Cc3ccccc3F)cc1)[C@@H]2CO | 0.741 unspecified (inactive)
9 | O=C(Cc1ccncc1)N1CCCCN2[C@H](CO)[C@@H](c3ccc(C#Cc4ccccc4F)cc3)[C@@H]2C1 | 0.409 unspecified (inactive)
10 | COc1cccc(-c2ccc([C@H]3[C@@H](CO)N4CCCCN(C(=O)Cc5ccncc5)C[C@H]34)cc2)c1 | 1.61 unspecified (inactive)
11 | COc1cccc(-c2ccc([C@H]3[C@@H](CO)N4CCCCN(C(=O)Cc5ccncc5)C[C@@H]34)cc2)c1 | 0.966 unspecified (inactive)
12 | COc1cccc(-c2ccc([C@@H]3[C@H]4CN(C(=O)Cc5ccncc5)CCCCN4[C@H]3CO)cc2)c1 | 1.38 unspecified (inactive)
